Screens (PubChem BioAssay)
An excerpt weighted towards active compounds, which were near 5.8% of everything screened.
TRPV1 ag = HTS Assay for Compounds that Act as Agonists of the Vanilloid Receptor 1; 320,000 compounds, 0.19% hits; TRPV1-expressing cells, Fluo-8 calcium influx, agonist mode; activation, % at 8.33 µM; Transient receptor potential cation channel subfamily V member 1 (Homo sapiens), Q8NER1; AID 540275, 2011; in the data active = activation above about 80%; inconclusive = between about 30% and that limit
Target sequence (Q8NER1 whole entry, looked up): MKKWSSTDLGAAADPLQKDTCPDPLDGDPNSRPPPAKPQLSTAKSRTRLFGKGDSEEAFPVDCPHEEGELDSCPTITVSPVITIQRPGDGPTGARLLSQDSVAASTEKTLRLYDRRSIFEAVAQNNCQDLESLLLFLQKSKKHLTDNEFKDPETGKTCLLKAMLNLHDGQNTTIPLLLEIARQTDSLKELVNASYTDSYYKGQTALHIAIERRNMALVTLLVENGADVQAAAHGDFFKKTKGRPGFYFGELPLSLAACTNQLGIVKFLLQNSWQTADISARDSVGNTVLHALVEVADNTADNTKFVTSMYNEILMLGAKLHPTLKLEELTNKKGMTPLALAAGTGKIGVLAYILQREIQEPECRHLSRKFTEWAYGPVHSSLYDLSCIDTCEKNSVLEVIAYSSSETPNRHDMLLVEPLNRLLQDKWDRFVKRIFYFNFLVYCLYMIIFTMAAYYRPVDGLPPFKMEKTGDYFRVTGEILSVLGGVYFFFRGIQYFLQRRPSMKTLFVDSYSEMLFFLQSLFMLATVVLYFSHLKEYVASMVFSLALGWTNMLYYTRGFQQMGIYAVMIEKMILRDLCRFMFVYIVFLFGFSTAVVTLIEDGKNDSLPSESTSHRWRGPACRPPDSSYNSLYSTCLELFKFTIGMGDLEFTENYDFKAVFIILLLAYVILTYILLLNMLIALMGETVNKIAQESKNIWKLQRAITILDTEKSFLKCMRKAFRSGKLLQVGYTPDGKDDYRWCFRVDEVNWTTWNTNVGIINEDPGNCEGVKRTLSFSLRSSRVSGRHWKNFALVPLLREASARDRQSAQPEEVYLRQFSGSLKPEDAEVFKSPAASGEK
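Cells expressing TRPV1 were dye-loaded with Fluo-8 and read kinetically: 10 s baseline, 3 min after compound (agonist portion), then 2 min after EC20 capsaicin (allosteric enhancer portion). Calcium-bound dye fluorescence at 480/520 nm.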
VP16 counter = VP16 counterscreen qHTS for inhibitors of ROR gamma transcriptional activity; 310,000 compounds, 3.5% hits; Drosophila S2 Gal4-VP16 UAS-luciferase, luminescence, 20 h; Potency, µM (doses to about 53.6 µM), hits mostly inhibitors; AID 2546, 2010;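 also: Gal4-VP16 expression switched on by copper sulfate through the metallothionein promoter; nearly all actives have a fitted effect of over 50% in size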
uPA generation = qHTS for Inhibitors of Cell Surface uPA Generation; cell surface uPA generation assay, qHTS; Potency, µM (top dose mostly 38.3 µM), most hits filed as inhibitors; 330,000 compounds, 0.31% hits; active = well fitted inhibition curve with a large enough effect; inconclusive = small, poorly fitted or top-dose-only effect; inactive = no such curve, though single readings can be large or run the other way; tested in mouse RAW 264.7 cells; also: nearly all actives have a fitted effect of over 55% in size
TRPV1 PAM = HTS Assay for Compounds that Act as Potentiators of the Vanilloid Receptor 1; TRPV1-expressing cells, Fluo-8 calcium influx, capsaicin EC20 potentiation; potentiation, % at 8.33 µM; 320,000 compounds, 0.02% hits; in the data active = potentiation above about 80%; inconclusive = between about 30% and that limit
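Cells expressing TRPV1 were dye-loaded with Fluo-8 and read kinetically: 10 s baseline, 3 min after compound (agonist portion), then 2 min after EC20 capsaicin (allosteric enhancer portion). Calcium-bound dye fluorescence at 480/520 nm.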
RORgamma inh = qHTS for inhibitors of ROR gamma transcriptional activity; Nuclear receptor ROR-gamma (Mus musculus), P51450; Drosophila S2 Gal4-RORgamma UAS-luciferase reporter, 20 h; Potency, µM (titrated, usually from 53.6 µM), most hits filed as inhibitors; 310,000 compounds, 5.4% hits; AID 2551, 2010; also: nearly all actives have a fitted effect of over 60% in size
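Luciferase reporter read in Schneider cells carrying Gal4-RORγ (mouse) and UAS-Photinus luciferase; cells given compound 1 h before 700 uM copper sulfate induction, then incubated 20 h at ambient temperature.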
A number is an active result; n = inactive; u = inconclusive; x = no result shown. Unless noted, calls follow the shape of the dose curve; as a rule, active = well fitted curve in the direction sought with a large enough effect; inconclusive = small, poorly fitted or top-dose-only effect, or another doubt; inactive = no such curve, though single readings can be large; an effect the other way counts as inactive or inconclusive.

SMILES	TRPV1 ag	VP16 counter	uPA generation	TRPV1 PAM	RORgamma inh
CSCCC(NC(=O)c1ccco1)C(=O)Nc1ccc(C)cn1 (stereo unspecified)	n	x	n	n	x
COc1ccc(C(=O)NNC(=O)c2ccc3ccccc3c2O)cc1	n	x	u	n	x
CSc1ccccc1NS(=O)(=O)c1cccc2nonc12	n	n	n	n	11µM
Cc1noc(C)c1-c1ccc2ncnc(NCc3cccn3C)c2c1	x	n	x	x	n
COc1cccc(C(=O)NC(=S)Nc2ccccc2N2CCCCC2)c1	n	5µM	n	n	2.5µM
O=C(Nc1ccc(OC(F)F)c(Cl)c1)Nc1ccc2c(c1)OCO2	n	n	n	n	n
CCOC(=O)C1=C(C)NC(=S)N(C=O)C1c1ccccc1 (stereo unspecified)	n	u	n	n	11µM
CNC(=O)NC(=S)NC(=O)c1ccccc1Cl	n	n	n	n	u
Cc1ccc(N2C(=O)C3C4C=CC(CNC(=S)N5CCN(c6cccc(C)c6)C(C)C5)(O4)C3C2=O)cc1 (stereo unspecified)	u	u	n	n	8.9µM
CCCCCN(CCCCC)C(=O)C(CCC(=O)O)NC(=O)c1ccc(Cl)c(Cl)c1 (stereo unspecified)	x	n	n	x	n
CC(=O)c1cccc(NC(=S)NC2CC2)c1	n	n	n	n	n
Clc1ccc(C2=NNC(=NCc3ccccc3)SC2)cc1	n	u	n	n	5µM
O=C(O)C1=C[C@H](c2coc3ccccc3c2=O)C[C@H](OCc2ccc(CO)cc2)O1	n	n	n	n	n
C/C(=N\NC(=O)c1ccccc1)c1ccc(C)c([N+](=O)[O-])c1	n	u	n	n	n
O=C(N/N=C/c1c[nH]c2ccc(Br)cc12)c1ccncc1	n	u	n	n	13µM
CC1=NOC(=O)/C1=C/c1ccc(O)c(Cl)c1	n	16µM	n	n	11µM
COc1ccc2c(Cl)c(C(=O)N/N=C/c3ccc4c(c3)OCO4)sc2c1	n	n	n	u	1.12µM
S=C(NNc1cccc(Cl)c1)NC1CCCCC1	u	1.4µM	n	n	0.32µM
CCCCCC(O)/C=C/C=C\CCCCCCCC(=O)O (stereo unspecified)	x	n	x	x	n
Cc1ccc(C(=O)NCC(=O)Nc2ccc(Cl)cc2)s1	x	x	n	x	x
CCOC(=O)c1cc(C)sc1NC(=O)CN1CCN(C(=O)C2CCCO2)CC1 (stereo unspecified)	n	n	n	n	n
CCCNS(=O)(=O)c1cc2c(cc1Br)CCN2C(=O)CC	x	x	n	x	x
CCN(CC)S(=O)(=O)c1ccc(C(=O)Nc2ccc(Cc3ccncc3)cc2)cc1	81	3.5µM	n	n	5.6µM
O=C(NNC(=S)Nc1ccccc1Cl)c1ccccc1Cl	n	n	n	n	n
CCCCCNc1nc2sc3c(c2c(=O)n1-c1cccc(Cl)c1)CCN(C)C3	n	n	n	n	n
SMILES	TRPV1 ag	VP16 counter	uPA generation	TRPV1 PAM	RORgamma inh
COc1ccc(C(=O)N/N=C/c2ccccc2C(=O)O)cc1OC	n	n	n	n	n
Cc1cc(NC(=O)c2ccccc2F)n(-c2nc3ccccc3[nH]2)n1	u	4.5µM	n	n	1.1µM
O=c1c2cc(Cl)ccc2nc(-c2ccccc2)n1O	n	n	n	n	6.3µM
Cc1cc(N2CCN(c3ccccc3)CC2)nc(-n2nc(C)cc2C)n1	n	1.3µM	n	n	0.28µM
CC[C@H](C)[C@H](NC(=O)[C@@H]1CCCN1C(=O)[C@H](Cc1cnc[nH]1)NC(=O)[C@@H](NC(=O)[C@H](Cc1ccc(O)cc1)NC(=O)[C@@H](NC(=O)[C@H](CCCN=C(N)N)NC(=O)CNC)C(C)C)[C@@H](C)CC)C(=O)O	x	n	x	x	n
Cc1ccc2c(c1)N(CC(=O)Nc1ncccc1C)C(=O)C(C(C)C)O2 (stereo unspecified)	n	n	n	n	n
CCOC(=O)c1cnc2ccc(OCC)cc2c1NCc1ccccc1OC	u	u	n	n	13µM
CNC(=S)NCCc1ccccc1	n	n	n	n	n
CCOC(=O)C1=C(C)C(c2ccccc2)NC(=S)N1 (stereo unspecified)	n	u	x	n	7.1µM
Cc1cc(C)n(-c2nc(NCC3CCCO3)c3c4c(sc3n2)COC(C)(C)C4)n1 (stereo unspecified)	u	3.2µM	n	n	2.8µM
